SMILES strings stand for the structures. This is part of a sample that, as a whole, favours compounds with a hit. Of some 83,000 tested, about 20% had one in any assay.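 Cells were grown in 96-well plates and exposed to the test compound at a single concentration for 48 hours; results are reported as percent growth, with values below 10 considered active.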 A number with no mark means an inactive call. Active and inactive are the calls of the source.

In this experiment the test system is NCI-H522 lung. As to the kind of experiment: NCI-60 one-dose screen, 48 h (100 = growth as untreated, 0 = no growth, -100 = all killed). The conditions noted are these: 10 µM. Here is the method:
Growth inhibition of the NCI-H522 human Non-Small Cell Lung tumor cell line is measured as a screen for anti-cancer activity. Cells are grown in 96 well plates and exposed to the test compound for 48 hours. Compounds are tested at a single concentration, which is 10^-5 M for most compounds. The reported endpoint is percent growth (GI% or GIPRCNT), where numbers from 0 - 100% represent growth inhibition, and numbers from -100% - 0 represent cell death. For example, a value of 40 represents 60% growth inhibition. A value of 0 means no net growth occurred over the course of the experiment. A value of -40 indicates 40% of cells at the beginning of the experiment died by the end of the experiment. A value of -100 means all cells are dead at the end of the experiment.
NCI-60 Human Tumor Cell Lines Screen was performed using the standard one-dose NCI protocol, which is described in more detail at https://dtp.cancer.gov/discovery_development/nci-60/default.htm.
Compounds with GIPRCNT values below 10 were considered active. Activity score was based on GIPRCNT using the following formula: […]
Score is 0 for GIPRCNT values of 100 or above, 50 for GIPRCNT values of 0, and 100 for GIPRCNT values of -100.
On to `CC(=O)OC1CC2C(C)(C)CCC[C@]2(C)C2=C1C(O)=C(C(C)C)C(=O)C2=O` (stereo not given in full), for which the growth is 58.6%. Under `O=[N+]([O-])c1cc(Cl)cc(Cl)c1O` stands 82.3%; under `O=C1NC(=O)c2c(CCCSc3nc4ccccc4c(=O)n3CCc3ccccc3)cccc21`, 89.3%.

As for `O=C(Nc1ccccc1)Nc1ncnc2c1ncn2-c1ccccc1`, the growth was 74.4%.

In the case of `Cc1ccc(-n2c(C)nn3c(=O)c4c5c(sc4nc23)CN(C)CC5)cc1`, the growth was 71.5%.

For the molecule `O=C(N/N=C/c1ccc(Cl)cc1)c1ccc(Cc2n[nH]c(=O)c3cccnc23)cc1`, the growth is 89%. Under `O=C1C=C(Nc2cccc(Br)c2)c2ccccc2C1=O` stands 27.3%; under `COc1ccccc1/C=N\N/C(N)=N\N=C\c1ccccc1OC`, 4.02% (active); under `CC[C@@H](C(=O)[C@@H](C)[C@@H](O)[C@H](C)[C@@H]1O[C@@H]([C@@H](CC)C(=O)O)CC[C@@H]1C)C1O[C@]2(C=CC(=O)[C@]3(CC[C@@](C)([C@H]4CC[C@](O)(CC)[C@H](C)O4)O3)O2)[C@H](C)C[C@@H]1C` (stereo not given in full), 24.6%. `CCOc1ccccc1/C=N\N=C(\N)N/N=C/c1ccccc1OCC`: the growth is 7.36% (active).

On to `CC1OC2CC(=O)OC2C2=C1C(=O)c1c(O)c3c(c(O)c1C2=O)C1CC(O)C3(O)C(C)O1` (stereo not given), for which the growth was -66.4% (active). Under `Nc1cc(Br)c(-c2nn3c(CCC(=O)c4nc5ccccc5[nH]4)nnc3s2)c(Br)c1` stands 97.4%; under `COc1ccc(C(=O)CC(CC(=O)c2ccc(OC)cc2)c2c(C)nn(-c3ccccc3)c2Cl)cc1`, 79.4%. Under `COc1cc(-c2nn(-c3cccc(NC(=O)CCNc4ccc(N5CCOCC5)cc4)c3)cc2-c2ccncc2)ccc1Cl` stands 11.9%; under `OCC1OC(n2ccc3c(NO)ncnc32)C(O)C1O` (stereo not given), -30.1% (active).

Turning to `CCN(CCCNc1cc2c(c(N)c1S(=O)(=O)O)C(=O)c1ccccc1C2=O)c1ccccc1`, the growth was 96.3%.

With `Cc1nn(-c2ccccc2)c2nc(Cl)c(C=O)c(-c3ccccc3)c12`, the growth is 106%. Under `COc1cc(C2C(C#N)=C(N)Oc3cc(O)ccc32)cc(OC)c1OC` (stereo not given) stands 1.54% (active); under `CCn1c(SC/C(=N/O)c2ccccc2)nnc1-c1ccccc1`, 112%; under `COc1cc2c3c(n(C4CCNCC4)c(=O)c2cc1OC)-c1cc2c(cc1C3=O)OCO2`, -44.3% (active). Under `CC(=O)C1N=NCC1c1ccccc1` (stereo not given) stands 88.5%; under `CCOC(=O)c1cc(C(=O)c2cc(OC)c(OC)c(OC)c2)n2ncc3ccccc3c12`, 39.6%. Turning to `Nc1nc(Cn2c(-c3nonc3N)nc3ccccc32)nc(N2CCCCC2)n1`, the growth was 71.7%. Under `Cc1cc(SC#N)cc(C(C)(C)C)c1O` stands 68.1%; under `CN1CCN(CC(=O)Nc2cccc(-n3cc(-c4ccncc4)c(-c4ccc(Cl)c(O)c4)n3)c2)CC1`, 18.1%; under `COc1ccc(-c2n[nH]nc2-c2cc(OC)c3c(c2OC)OCO3)cc1`, -12.8% (active). Turning to `CC(=O)N[C@H](C(=O)N[C@@H](CCCNC(=N)N)C(=O)N[C@@H](CCCCN)C(=O)N[C@@H](CCCNC(=N)N)C(=O)N[C@]1(C)CCC/C=C\CCC[C@@](C)(C(=O)N[C@@H](CC(C)C)C(=O)N[C@@H](CC(C)C)C(=O)N[C@@H](CCC(N)=O)C(=O)N[C@@H](CCC(=O)O)C(=O)N[C@@H](CCCNC(=N)N)C(=O)N[C@@H](CCC(=O)O)C(=O)N[C@@H](CC(C)C)C(=O)N[C@H](C(=O)N[C@@H](CCC(=O)O)C(N)=O)C(C)C)NC(=O)[C@H](CCCNC(=N)N)NC(=O)[C@H](CC(C)C)NC1=O)C(C)C`, the growth was 96.8%. Under `CC[C@@H]1NC(=O)[C@H]([C@H](O)[C@H](C)C/C=C/c2ccc(CN3C(=O)CCCC3=O)cc2)N(C)C(=O)[C@H](C(C)C)N(C)C(=O)[C@H](CC(C)C)N(C)C(=O)[C@H](CC(C)C)N(C)C(=O)[C@@H](C)NC(=O)[C@H](C)NC(=O)[C@H](CC(C)C)N(C)C(=O)[C@H](C(C)C)NC(=O)[C@H](CC(C)C)N(C)C(=O)CN(C)C1=O` stands 23.5%. Under `O=C1CC(SC(=S)C2CCCC2=O)C(=O)N1` (stereo not given) stands 109%. In the case of `O=C(O)c1cc([N+](=O)[O-])ccc1Oc1ccccc1`, the growth is 97.1%.

Consider `CCc1ccc(C2=NN(c3ccc(S(C)(=O)=O)cc3)C(=O)CC2)cc1`, for which the growth is -1.27% (active). Under `COc1ccccc1-n1c(-c2csc(NC(C)=O)n2)n[nH]c1=S` stands 82.5%. Regarding `COc1cc(-c2csc(NC(=O)Nc3ccc(Cl)c(C(F)(F)F)c3)n2)cc(OC)c1OC`, the growth is -25.4% (active).

`Cc1ccc(C2NC(=S)N3C(c4ccc(C)cc4)NC(=S)N23)cc1` (stereo not given): the growth was -39.2% (active). Under `CC1=NN(C(=O)c2nn(-c3ccc(Cl)cc3)cc2O)C(=O)C1` stands 42.3%. Take `O=C(CSc1nccc(Nc2cccc3ccccc23)n1)c1ccc(Cl)cc1`: the growth is 81.9%. Turning to `COc1ccc2nc3cc(Cl)ccc3c(N)c2c1`, the growth is -75.8% (active).

In the case of `COc1cc2c3c(n([C@@H]4CCOC4)c(=O)c2cc1OC)-c1cc2c(cc1C3=O)OCO2`, the growth is 17.5%.

With `NS(=O)(=O)c1ccc(Br)cc1`, the growth was 86.2%. Regarding `Fc1ccc(C(c2ccc(F)cc2)C(Cl)Cl)cc1`, the growth was 93.8%.

Source of the values: PubChem BioAssay (NCI).
